Laboratory results from the supplement of paper PMC8975748.
Where a name gives a salt, the structure may show the parent alone. ± gives the standard deviation of the averaged measurements.

Experiments:
[1] = tested on: Saccharomyces cerevisiae BY4741 SeMeCo community; test: mean cell size (pixel area) (pixels); higher = larger cells; settings: 10 µM; 24 h; SM minimal medium
Method in brief: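 Yeast cells were fixed with paraformaldehyde, imaged by automated confocal microscopy and analysed in Harmony to obtain mean cell pixel area per well. They came from a four-plasmid fluorescent Saccharomyces cerevisiae BY4741 community, each plasmid complementing one auxotrophy and carrying a fluorescent marker. Before imaging, 70 µl of culture at OD600 = 0.3 was incubated for 24 h in SM medium in 384-well plates predosed acoustically with drug (final 10 µM). Values are means of 3 replicates. Same SeMeCo high-content imaging drug screen: Selleck FDA-approved drugs at 10 µM, 24 h in SM medium, 384-well plates, 3 replicates.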

[2] = tested on: Saccharomyces cerevisiae BY4741 SeMeCo community; test: z-score of prototroph abundance vs DMSO median; higher = larger share of this subpopulation than in DMSO controls; settings: 10 µM; 24 h; SM minimal medium; subpopulation (auxotrophy): Prototroph
Method in brief: (§1)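 Subpopulation abundance was reported as a z-score against the median of vehicle wells. The Saccharomyces cerevisiae BY4741 community, carrying four plasmids that each restored one auxotrophy and encoded a distinct fluorescent protein, was grown 24 h in minimal SM medium in 384-well plates holding library drugs at 10 µM final. Cells were paraformaldehyde-fixed and imaged by automated confocal microscopy, with single-auxotroph fluorescent strains used for thresholds and autofluorescence correction.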

[3] = tested on: Saccharomyces cerevisiae BY4741 SeMeCo community; test: z-score of subpopulation abundance vs DMSO median, subpopulation auxotrophic for M; higher = larger share of this subpopulation than in DMSO controls; settings: 10 µM; 24 h; SM minimal medium; subpopulation (auxotrophy): M
Method in brief: as §1

[4] = tested on: Saccharomyces cerevisiae BY4741 SeMeCo community; test: z-score of subpopulation abundance vs DMSO median, subpopulation auxotrophic for L; higher = larger share of this subpopulation than in DMSO controls; settings: 10 µM; 24 h; SM minimal medium; subpopulation (auxotrophy): L
Method in brief: as §1

[5] = tested on: Saccharomyces cerevisiae BY4741 SeMeCo community; test: z-score of subpopulation abundance vs DMSO median, subpopulation auxotrophic for H; higher = larger share of this subpopulation than in DMSO controls; settings: 10 µM; 24 h; SM minimal medium; subpopulation (auxotrophy): H
Method in brief: as §1

[6] = tested on: Saccharomyces cerevisiae BY4741 SeMeCo community; test: z-score of subpopulation abundance vs DMSO median, subpopulation auxotrophic for LU; higher = larger share of this subpopulation than in DMSO controls; settings: 10 µM; 24 h; SM minimal medium; subpopulation (auxotrophy): LU
Method in brief: as §1

[7] = tested on: Saccharomyces cerevisiae BY4741 SeMeCo community; test: z-score of subpopulation abundance vs DMSO median, subpopulation auxotrophic for LM; higher = larger share of this subpopulation than in DMSO controls; settings: 10 µM; 24 h; SM minimal medium; subpopulation (auxotrophy): LM
Method in brief: as §1

[8] = tested on: Saccharomyces cerevisiae BY4741 SeMeCo community; test: z-score of subpopulation abundance vs DMSO median, subpopulation auxotrophic for HM; higher = larger share of this subpopulation than in DMSO controls; settings: 10 µM; 24 h; SM minimal medium; subpopulation (auxotrophy): HM
Method in brief: as §1

[9] = tested on: Saccharomyces cerevisiae BY4741 SeMeCo community; test: z-score of subpopulation abundance vs DMSO median, subpopulation auxotrophic for HU; higher = larger share of this subpopulation than in DMSO controls; settings: 10 µM; 24 h; SM minimal medium; subpopulation (auxotrophy): HU
Method in brief: as §1

[10] = tested on: Saccharomyces cerevisiae BY4741 SeMeCo community; test: z-score of subpopulation abundance vs DMSO median, subpopulation auxotrophic for UM; higher = larger share of this subpopulation than in DMSO controls; settings: 10 µM; 24 h; SM minimal medium; subpopulation (auxotrophy): UM
Method in brief: as §1

[11] = tested on: Saccharomyces cerevisiae BY4741 SeMeCo community; test: z-score of subpopulation abundance vs DMSO median, subpopulation auxotrophic for HL; higher = larger share of this subpopulation than in DMSO controls; settings: 10 µM; 24 h; SM minimal medium; subpopulation (auxotrophy): HL
Method in brief: as §1

[12] = tested on: Saccharomyces cerevisiae BY4741 SeMeCo community; test: z-score of subpopulation abundance vs DMSO median, subpopulation auxotrophic for HLU; higher = larger share of this subpopulation than in DMSO controls; settings: 10 µM; 24 h; SM minimal medium; subpopulation (auxotrophy): HLU
Method in brief: as §1

[13] = tested on: Saccharomyces cerevisiae BY4741 SeMeCo community; test: z-score of subpopulation abundance vs DMSO median, subpopulation auxotrophic for HLM; higher = larger share of this subpopulation than in DMSO controls; settings: 10 µM; 24 h; SM minimal medium; subpopulation (auxotrophy): HLM
Method in brief: as §1

[14] = tested on: Saccharomyces cerevisiae BY4741 SeMeCo community; test: z-score of subpopulation abundance vs DMSO median, subpopulation auxotrophic for HUM; higher = larger share of this subpopulation than in DMSO controls; settings: 10 µM; 24 h; SM minimal medium; subpopulation (auxotrophy): HUM
Method in brief: as §1

[15] = tested on: Saccharomyces cerevisiae BY4741 SeMeCo community; test: z-score of subpopulation abundance vs DMSO median, subpopulation auxotrophic for LUM; higher = larger share of this subpopulation than in DMSO controls; settings: 10 µM; 24 h; SM minimal medium; subpopulation (auxotrophy): LUM
Method in brief: as §1

[16] = tested on: Saccharomyces cerevisiae BY4741 SeMeCo community; test: z-score of subpopulation abundance vs DMSO median, subpopulation auxotrophic for U; higher = larger share of this subpopulation than in DMSO controls; settings: 10 µM; 24 h; SM minimal medium; subpopulation (auxotrophy): U
Method in brief: as §1

[17] = tested on: Saccharomyces cerevisiae BY4741 SeMeCo community; test: z-score of subpopulation abundance vs DMSO median, subpopulation auxotrophic for HLUM; higher = larger share of this subpopulation than in DMSO controls; settings: 10 µM; 24 h; SM minimal medium; subpopulation (auxotrophy): HLUM
Method in brief: as §1

SMILES	mean cell size [1]	z-score of prototroph abundance [2]	z-score of subpopulation abundance [3]	z-score of subpopulation abundance [4]	z-score of subpopulation abundance [5]	z-score of subpopulation abundance [6]	z-score of subpopulation abundance [7]	z-score of subpopulation abundance [8]	z-score of subpopulation abundance [9]	z-score of subpopulation abundance [10]	z-score of subpopulation abundance [11]	z-score of subpopulation abundance [12]	z-score of subpopulation abundance [13]	z-score of subpopulation abundance [14]	z-score of subpopulation abundance [15]	z-score of subpopulation abundance [16]	z-score of subpopulation abundance [17]
OC(c1cc(C(F)(F)F)nc2c(C(F)(F)F)cccc12)C1CCCCN1 (stereo unspecified) [Mefloquine HCl]	12.3 ± 0.37	-0.39	-0.32	0.1	-0.01	1.02	0.3	0.44	-0.36	0.92	0.36	0.29	0	0.3	0.86		
CC[C@H]1OC(=O)[C@H](C)[C@@H](O[C@H]2C[C@@](C)(OC)[C@@H](O)[C@H](C)O2)[C@H](C)[C@@H](O[C@@H]2O[C@H](C)C[C@H](N(C)C)[C@H]2O)[C@](C)(O)C[C@@H](C)/C(=N\OCOCCOC)[C@H](C)[C@@H](O)[C@]1(C)O [Roxithromycin]	12.4 ± 0.26	-0.63	0.34	-0.94	0.59	-0.28	0.13		0.46	0.31	0.42	0	-0.45	1.28	0.55	0.31	-0.6
CCCN(CCC)CCc1cccc2c1CC(=O)N2 [Ropinirole HCl]	12.4 ± 0.22	-0.81	-0.4	1.95	-0.16	1.24	0.91	0.44	0.41	0.06		1.05	-0.19	0.58		0.26	
CC(=O)Oc1ccc(C(=C2CCCCC2)c2ccc(OC(C)=O)cc2)cc1 [Cyclofenil]	12.3 ± 0.17	0.79	-1.19	-0.27		-0.48	-1.03	-0.93	-0.3	-0.03		-0.23	0.41	-0.46	-0.06		
O=C(Nc1cc(Cl)cc(Cl)c1O)c1c(O)c(Cl)cc(Cl)c1Cl [Oxyclozanide]	12.2 ± 0.31	2.11	-2.38	-0.21	-2.53	-0.32	-0.51	-2.11	-1.36	-1.83		-0.55	0.96	-0.71	-0.27	-0.91	
Nc1nc2c(ncn2COC(CO)CO)c(=O)[nH]1 [Ganciclovir]	12.4 ± 0.16		0.43	0	-0.43	-0.06	-0.15	-0.15	-0.11	0.96	-0.27	0.54	-0.21	0.33	-0.04	0.17	
COc1ccccc1N1CCN(CCCNc2cc(=O)n(C)c(=O)n2C)CC1 [Urapidil HCl]	12.49 ± 0.088	-0.23	-0.32	-1	-0.78	0.29	-0.25		0.01	0	-0.53	-0.11	-0.67	-0.59	-0.71	1.09	-0.28
O=C(O)CCc1nc(-c2ccccc2)c(-c2ccccc2)o1 [Oxaprozin]	13 ± 0.46	2.48	-1.37	-0.53		-2.1	-1	-0.83	-1.46	-3.67	-0.56	-0.7	-0.64	-1.67	-1.68		
CCCCCCCCN=c1ccn(CCCCCCCCCCn2ccc(=NCCCCCCCC)cc2)cc1 [Octenidine Dihydrochloride]	9.029 ± 0.063	-16.1	-8.04	3.6	13.2	14.2	0.87	6.33	23.6	13.5	20	5.94	27.7	26.9	13.8	2.6	
CN(C)CC/C=C1/c2ccccc2Sc2ccc(Cl)cc21 [Chlorprothixene]	12.2 ± 0.36	0.08	0.73	-0.89	-1	-0.59		-0.62	0.13	0.34	-0.06	-0.48	-0.36	-0.32	-0.1	0.62	-0.55
O=C1CC2(CCCC2)CC(=O)N1CCCCN1CCN(c2ncccn2)CC1 [Buspirone HCl]	12.4 ± 0.25	0.7	-1.82	0.76	-0.72	1.78	-0.34		-0.07		0	-0.25	-0.1	-0.84	-0.12		0.74
CONC(=O)Nc1ccc(-c2sc3c(c2CN(C)C)c(=O)n(-c2ccc(OC)nn2)c(=O)n3Cc2c(F)cccc2F)cc1 [Relugolix]	12.2 ± 0.23	0.18	-1.52	0.15	0.68	-0.09	-0.08		0.09			0.32	-0.07	-0.45	0.11	0.32	0.58
COC(=O)C1=C(C)NC(C)=C(C(=O)OCCN2CCN(C(c3ccccc3)c3ccccc3)CC2)C1c1cccc([N+](=O)[O-])c1 (stereo unspecified) [Manidipine]	12 ± 0.18	-1.43	1.78	0.96	2.53	-1.04	2.53		0.65			1.73	0.64	2.11	0.72	-1.02	0.6
N=C(N)NC(=O)c1nc(Cl)c(N)nc1N [Amiloride HCl dihydrate]	12.1 ± 0.19	1.39	3.23	0.68	0.83	-3.52	2.66		-2.8		0.71	-1.34	0.23	-1.45	-1.62	-3.02	
